AMA1 RON2 block – qHTS for Inhibitors of AMA1-RON; Towards Development of Antimalarial Drug Lead: Primary Screen; Plasmodium falciparum AMA1 (3D7) - RON2 peptide interaction; AlphaScreen AMA1-biotinylated RON2 peptide binding; Potency, µM (doses to about 58.2 µM), hits mostly inhibitors; 360,000 tested, 0.2% active; AID 720542, 2013; active = well fitted curve in the direction sought with a large enough effect; inconclusive = small, poorly fitted or top-dose-only effect, or another doubt; inactive = no such curve, though single readings can be large; an effect the other way counts as inactive or inconclusive; also: nearly all actives have a fitted effect of over 45% in size
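AMA1 (3D7) with his tag at 25 nM final met compounds first, then biotinylated RON2 peptide at 25 nM; detection used donor plus acceptor beads, 10 µg/mL apiece, read by AlphaScreen after 30 min at room temperature.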
SARS PLP yeast – qHTS of Yeast-based Assay for SARS-CoV PLP; S. cerevisiae expressing SARS-CoV PLpro, growth rescue; Potency, µM (titrated, usually from 32.9 µM), hits mostly activators; 330,000 tested, 0.19% active; also: nearly all actives have a fitted effect of over 55% in size
NS1 function inh – qHTS Assay for Inhibitors of Influenza NS1 Protein Function. Potency, µM (titrated, usually from 46.1 µM). 270,000 tested, 0.4% active; also: actives are rising curves; nearly all actives have a fitted effect of over 50% in size
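Recovery from NS1-induced slow growth read by OD600 in budding yeast switched to galactose assay medium (pH 6.0, -URA) at 1:100 dilution. Compound 23 nl per well; the matching strain lacking NS1 serves as control.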
AmpC no deterg – qHTS Inhibitors of AmpC Beta-Lactamase (assay without detergent); AmpC nitrocefin hydrolysis, absorbance 480 nm, 0.0001% Triton; 330,000 tested, 0.52% active; P00811; Potency, µM (titrated, usually from 57.1 µM), actives largely listed as inhibitors; active = well fitted curve in the direction sought with a large enough effect; inconclusive = small, poorly fitted or top-dose-only effect, or another doubt; inactive = no such curve, though single readings can be large; an effect the other way counts as inactive or inconclusive; also: nearly all actives have a fitted effect of over 20% in size
Target sequence (P00811 whole entry, looked up): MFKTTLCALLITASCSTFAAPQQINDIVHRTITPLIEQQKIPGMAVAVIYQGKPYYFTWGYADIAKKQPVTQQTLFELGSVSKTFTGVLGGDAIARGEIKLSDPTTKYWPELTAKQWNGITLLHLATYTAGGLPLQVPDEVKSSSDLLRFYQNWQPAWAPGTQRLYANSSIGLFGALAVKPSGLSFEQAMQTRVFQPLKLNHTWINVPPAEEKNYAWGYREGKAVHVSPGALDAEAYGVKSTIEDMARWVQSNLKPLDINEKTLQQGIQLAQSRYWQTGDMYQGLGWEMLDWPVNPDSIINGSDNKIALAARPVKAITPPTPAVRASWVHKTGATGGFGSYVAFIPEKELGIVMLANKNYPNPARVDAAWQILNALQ
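AmpC (5.3 nM in the dispensed reagent) in 20 mM phosphate pH 7.0 with 0.01% (detergent screen) or 0.0001% Triton X-100 was preincubated with compounds for 15 min at room temperature. Nitrocefin was then added from an 800 uM solution, and hydrolysis was followed at 480 nm.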
AmpC detergent – qHTS Inhibitors of AmpC Beta-Lactamase (assay with detergent) | Potency, µM (titrated, usually from 114 µM), most hits filed as inhibitors | P00811 | 370,000 tested, 0.041% active | AmpC hydrolysis of nitrocefin, absorbance 480 nm, 0.01% Triton; active = well fitted curve in the direction sought with a large enough effect; inconclusive = small, poorly fitted or top-dose-only effect, or another doubt; inactive = no such curve, though single readings can be large; an effect the other way counts as inactive or inconclusive; also: nearly all actives have a fitted effect of over 25% in size
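20 mM phosphate pH 7.0 + 0.01% (detergent screen) or 0.0001% Triton X-100; 5.3 nM AmpC reagent; cpd preinc 15 min RT; nitrocefin (800 uM stock) to start; A480 q20 s × 4 min; Activity was normalised to no-enzyme and no-compound control wells.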
NS1 inh valid – Assay for Inhibitors of Influenza NS1 Protein Function: Hit Validation; 1,400 tested, under 10 active; influenza NS1 function cell assay, 15-point titration; activity change, negative = inhibition, % at 32.9 µM; shares compounds with NS1 function inh; AID 492980, 2010
PR8 titer – Assay for Inhibitors of Influenza NS1 Protein Function: Influenza virus replication assay in MDCK cells infected with virus A/PR/8/34. shares compounds with NS1 function inh. MDCK infected influenza A/PR/8/34, virus titer TCID50; active compounds read low. virus titer (log TCID50), log10 TCID50 at 5 µM. 95 tested, 30% active. AID 504647, 2011; call rule not given here
Of the large screens only hits and unclear results are named; the others gave an inactive call (follow-up assays come after a bar, where shown). Shown are actives, neighbours in structure and some others; about 0.99% of the full set was active somewhere. Unless noted, calls follow the shape of the full dose curve.

O=C(Cn1cnc([N+](=O)[O-])n1)NCc1ccccc1	NS1 function inh 3.55µM | NS1 inh valid inactive
Cc1cc(C(=O)OCC(=O)NC2CCCCC2C)c2ccccc2n1 (stereo not given)	none (no result: NS1 function inh, AmpC detergent)
COC(=O)[C@@]1(Cc2ccc(F)cc2)[C@H]2c3cc(C(=O)N4CCCC4)n(CCc4ccc(O)c(O)c4)c3C[C@H]2CN1C(=O)c1ccccc1	NS1 function inh 8.9µM, AmpC detergent inconclusive (no result: AMA1 RON2 block) | NS1 inh valid inactive
CN1CCN(c2ccc(S(=O)(=O)N3CCOCC3)cc2NC(=O)COc2ccc(F)cc2Cl)CC1	none
Cn1cc(S(=O)(=O)N2CCN(c3cccc(Cl)c3)CC2)c(=O)n(C)c1=O	none
O=C(Cc1cc(=O)[nH][nH]1)N/N=C/c1c(Cl)cccc1Cl	NS1 function inh 10µM, AmpC detergent inconclusive | NS1 inh valid inconclusive
CN(C)c1ccc(NC(=O)Cn2cc3c(n2)CCCC3)cc1	AMA1 RON2 block inconclusive, NS1 function inh 10µM, AmpC detergent inconclusive | NS1 inh valid inactive
COc1ccc2nc(C(F)(F)C(F)(F)F)c(C#N)c(N)c2c1	NS1 function inh 7.94µM | NS1 inh valid inactive
O=C(/C=C/c1cccnc1)c1cccc(O)c1	NS1 function inh inconclusive | NS1 inh valid inconclusive
CC(=O)Nc1nc(C)c(-c2csc(Nc3ccc(O)cc3)n2)s1	NS1 function inh 3.16µM, AmpC no deterg inconclusive | NS1 inh valid inactive
COc1ccc(C)cc1NS(=O)(=O)c1ccc2c3c(cccc13)C(=O)N2	none (no result: AMA1 RON2 block, SARS PLP yeast, NS1 function inh, AmpC no deterg)
CC(=O)Nc1ccc(C=NNc2ccc([N+](=O)[O-])cc2S(=O)(=O)Nc2ccccc2C(=O)O)cc1	none (no result: NS1 function inh, AmpC detergent)
CCOC(=O)c1cccc(NC(=O)CCc2c(C)nn(-c3ccc(N4CCOCC4)nn3)c2C)c1	none (no result: AMA1 RON2 block, SARS PLP yeast, NS1 function inh, AmpC no deterg)
CCCCc1nc2n[nH]c(N)c2c2c1CSC(C)(C)C2	none
Cc1nnc(-c2cccc(Br)c2)c2cn(-c3cccc(Br)c3)nc12	AMA1 RON2 block inconclusive, NS1 function inh 8.91µM | NS1 inh valid inactive
CCCOc1ccc(NC(=O)C2CC(=O)N/C(=N/N=C(C)/C=C/c3ccc(N(C)C)cc3)S2)cc1 (stereo not given)	NS1 function inh inconclusive
COc1ccc(/C=N/n2c(-c3n[nH]c4c3CCC4)n[nH]c2=S)cc1OC	NS1 function inh inconclusive, AmpC detergent inconclusive
COc1ccc2nc(Nc3nc(CSc4nnnn4-c4ccccc4)cc(=O)[nH]3)nc(C)c2c1	none
Cc1nc2ccc(S(=O)(=O)Nc3cccc(-c4nc5cccnc5s4)c3)cc2s1	NS1 function inh 11µM | NS1 inh valid inactive
CCOc1ccc(NC(=S)NC(=O)/C=C/c2ccc(OC)c(OC)c2)c([N+](=O)[O-])c1	NS1 function inh 4µM | NS1 inh valid inactive
CC(C)(C)NC(=O)CN(C(=O)c1snc(C(=O)NC2CCCCC2)c1N)c1ccccc1F	NS1 function inh 3.2µM | NS1 inh valid inactive
Cc1ccc(S(=O)(=O)n2nc(C)cc2N)cc1	NS1 function inh 22µM | NS1 inh valid inactive
Cc1cc2oc(=O)cc(C)c2c2occ(-c3ccc(Cl)cc3)c12	none (no result: AMA1 RON2 block, SARS PLP yeast, NS1 function inh, AmpC no deterg)
Cc1cc(O)ccc1Nc1nc(-c2sc(N)nc2C)cs1	NS1 function inh 11.2µM | NS1 inh valid inactive
Cc1ccc(-c2cc(C(=O)Nc3sc4c(c3C(=O)NCc3ccco3)CCC4)[nH]n2)c(O)c1	NS1 function inh inconclusive | NS1 inh valid inactive
O=C(Nc1ccc(O)cc1)C1CC=CCC1 (stereo not given)	NS1 function inh 12.6µM | NS1 inh valid inactive
CCOC(=O)N1CCN(C(=O)CS(=O)(=O)c2cn(Cc3ccc(Cl)cc3)c3ccccc23)CC1	AmpC no deterg inconclusive, AmpC detergent inconclusive
CCCSc1nc2c(c(=O)n(C)c(=O)n2C)n1C	none
CCOc1ccccc1NC(=O)C(=O)NCC(c1cccnc1)N1CCN(c2ccccc2)CC1 (stereo not given)	none (no result: AMA1 RON2 block, SARS PLP yeast, NS1 function inh, AmpC no deterg)
COCCn1nnnc1C(c1ccccc1)N1CCN(Cc2ccc3c(c2)OCO3)CC1 (stereo not given)	NS1 function inh 4.5µM, AmpC detergent inconclusive | NS1 inh valid inactive
O=C(Cc1ccccc1)Nc1nnc2n1CCS2	none (no result: AMA1 RON2 block, SARS PLP yeast, NS1 function inh, AmpC no deterg)
Cc1cc(C)nc(OC(C(=O)O)C(OCC(C)C)(c2ccccc2)c2ccccc2)n1 (stereo not given)	NS1 function inh 6.3µM | NS1 inh valid inactive
Cc1ccc(Sc2ncccc2C(=O)O)cc1C	NS1 function inh inconclusive | NS1 inh valid inactive
COc1ccc(/C=N/NC(=O)c2ccc3ccccc3c2)cc1OS(=O)(=O)c1ccc(NC(C)=O)cc1	NS1 function inh 10µM | NS1 inh valid inactive
CCC(C)COC(c1ccccc1)(c1ccccc1)C(Oc1nc(C)cc(C)n1)C(=O)O (stereo not given)	NS1 function inh inconclusive
COc1ccccc1/C=C/C(=O)NCC(=O)N/N=C/c1cccnc1	none
COc1cc(OC)c2c(N)c(C#N)c(C(F)(F)C(F)(F)F)nc2c1	none
CC(/C=C/c1ccc(N(C)C)cc1)=N/N=C1/NC(=O)CC(C(=O)Nc2ccc(Cl)cc2)S1 (stereo not given)	NS1 function inh 10µM | NS1 inh valid inactive
O=C(Nc1ccc(Oc2ccc(NC(=O)c3ccco3)c(NC(=O)c3ccco3)c2)cc1)c1ccco1	NS1 function inh 8.91µM | NS1 inh valid inactive | PR8 titer inactive
O=C(O)Cc1ccc(NC(=S)NCc2ccco2)cc1	none
